Laboratory results taken from the supplement of paper PMC6555819.

Columns and labels:
Assay in all cases: PBM binding z-score (relative to random genomic background probes); higher = stronger binding; sequences stand for … in GC…GCGATTGACAGCGTAGAATGAAGG
[1] = tested on: FXR:RXRa (NR concentration 270 nM, RXRa partner concentration 90 nM)
In short: (§1)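 Antibodies against each partner of ligand-free nuclear receptor dimers (one per run) detected binding on custom Agilent 4×180K protein-binding microarrays after 1 h incubation. The double-stranded probes had 34-nt variable regions carrying direct-repeat seeds, single-nucleotide variants, half-site ablations and random human genomic background sequences. Binding z-scores, from regression-normalized fluorescence, use the random background probes as reference.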

[2] = tested on: LXRa:RXRa (NR concentration 270 nM, RXRa partner concentration 90 nM)
In short: as §1

[3] = tested on: LXRa homodimer (NR concentration 270 nM)
In short: as §1

[4] = tested on: LXRb:RXRa (NR concentration 270 nM, RXRa partner concentration 90 nM)
In short: as §1

[5] = tested on: LXRb homodimer (NR concentration 270 nM)
In short: as §1

[6] = tested on: PPARa:RXRa (NR concentration 270 nM, RXRa partner concentration 90 nM)
In short: as §1

[7] = tested on: PPARg:RXRa (NR concentration 180 nM, RXRa partner concentration 90 nM)
In short: as §1

[8] = tested on: PPARg:RXRa 270nM:90nM, anti-RXR (NR concentration 270 nM, RXRa partner concentration 90 nM)
In short: as §1

[9] = tested on: PPARg:RXRa 30nM:10nM, anti-RXR (NR concentration 30 nM, RXRa partner concentration 10 nM)
In short: as §1

[10] = tested on: PPARg:RXRa 90nM:30nM, anti-RXR (NR concentration 90 nM, RXRa partner concentration 30 nM)
In short: as §1

| Sequence | PBM binding z-score [1] | PBM binding z-score [2] | PBM binding z-score [3] | PBM binding z-score [4] | PBM binding z-score [5] | PBM binding z-score [6] | PBM binding z-score [7] | PBM binding z-score [8] | PBM binding z-score [9] | PBM binding z-score [10] |
| --- | --- | --- | --- | --- | --- | --- | --- | --- | --- | --- |
| ACTATGAGTTGAGACGAGGGCAACCGATAGGTTG | 1.25 | 0.578 | -0.194 | 0.311 | -0.0217 | 0.709 | 0.835 | 0.44 | 0.0728 | 0.0976 |
| CGTCCAAGGTCCAGGTCAGTGAAAGAGACTCGAA | 0.579 | 0.595 | 0.0341 | 0.462 | -0.914 | 1.17 | 0.0886 | 0.162 | -0.651 | -0.258 |
| TCGAGTAGATTAGGGGCATTCAGAATGGCGTCGA | -0.41 | -0.292 | -0.833 | 0.457 | -0.772 | 0.269 | -0.0813 | 0.334 | 0.917 | 0.699 |
| AGAACGAGGTTATACGTAGATCAGGGAAGAAAGT | 1.59 | 1.47 | 0.0402 | 1.32 | -0.361 | 2.78 | 1.58 | 1.39 | 0.732 | 1 |
| CGTCAAAATTCAAGGTAACGTAACAGAAAGCAGC | 0.068 | -0.273 | 0.242 | 0.13 | 0.187 | 0.331 | 0.678 | 0.108 | 0.0221 | 0.028 |
| TCTGCTAGGTCCGTTGGTCAGCTAACGAGCTGCC | -0.505 | -0.6 | -1.09 | -0.828 | -0.736 | -0.336 | -1.2 | -0.0919 | 0.802 | 0.586 |
| ATATGTAGGTTATCGGATCATTCAGTTTGCGCAT | 0.778 | 1.32 | 0.544 | 0.974 | 0.803 | 3.32 | 4.5 | 4.3 | 2.14 | 3.56 |
| GTACCAAGGTGAATAGTTCGTTGATGAGTAGGCG | 0.539 | 0.334 | -0.116 | 0.214 | -0.29 | 1.24 | 0.857 | 1.06 | -0.033 | 0.842 |
| TCATGTAGATCAAAGGTTAAGAAAGCCGAAGCCT | 1.74 | 2.28 | 0.326 | 2.06 | -0.197 | 4.5 | 8.22 | 8.1 | 7.58 | 8.85 |
| CGAACTAGGTCATCCGGGACAGTGAATACATTGA | 4.46 | 2.66 | 0.565 | 2.05 | 0.166 | 5.08 | 8.08 | 6.28 | 3.97 | 5.8 |
| TATACAGGGTCAGAGGCCAGAGTACGAATGTCGA | 4.14 | 3.96 | 0.791 | 2.95 | 1.8 | 4.29 | 5.34 | 5.19 | 3.23 | 4.52 |
| ATCTCTATGTAAAGATAGTTCAGTGAATGCAAAT | -0.132 | 0.583 | 0.163 | 0.261 | 0.232 | 0.222 | 0.759 | 0.0606 | 0.319 | 0.173 |
| CAAACTAGGTCACCGGAAGATCAAAGTCCGCATG | 4.71 | 3.6 | 0.641 | 2.62 | 0.598 | 5.66 | 9.41 | 7.49 | 5.48 | 7.48 |
| CAAACTTGGTCACGAAAGGTCAAAGTCGAATGAC | 5.56 | 6.11 | 5.72 | 5.74 | 2.04 | 5.22 | 4.84 | 5.24 | 2.75 | 4.59 |
| ACATACAGGTGAGTGAAGGTAACTCAGCTGGACG | 0.866 | 0.707 | -0.217 | -0.161 | -0.321 | 1.21 | 1.28 | 0.814 | 0.519 | 0.883 |
| ACGATTAGTTGAGACGAGGGCAACCGATAGGTTG | 0.116 | -0.256 | -0.3 | -0.292 | -0.463 | 0.252 | 0.533 | -0.0475 | -0.114 | -0.534 |
| TCTTGTAGATCAGTAGAGGTTAAGAAAGTGCGCT | 0.847 | 3.26 | 0.497 | 1.64 | -0.181 | 1.44 | -0.271 | 1.56 | 2.48 | 2.12 |
| TCTCGGAGGACACAAAAGGTCAGAGCTCGACATC | 2.8 | 4.16 | 2.83 | 3.27 | 0.142 | 3.53 | 1.51 | 2.66 | 2.44 | 2.62 |
| CCGACTGGGGTATAAGGTTACCATAAGCCAGCCC | 0.283 | 1.57 | -0.00996 | 0.982 | -0.761 | 1.69 | 1.79 | 2.38 | 0.774 | 2.06 |

| Sequence | PBM binding z-score [1] | PBM binding z-score [2] | PBM binding z-score [3] | PBM binding z-score [4] | PBM binding z-score [5] | PBM binding z-score [6] | PBM binding z-score [7] | PBM binding z-score [8] | PBM binding z-score [9] | PBM binding z-score [10] |
| --- | --- | --- | --- | --- | --- | --- | --- | --- | --- | --- |
| CCTTACGGGTCACTGACAGGTTTTAGCATTTGGA | 5.38 | 3.52 | -0.116 | 3.31 | 0.045 | 5.09 | 4.18 | 4.36 | 1.27 | 3.04 |
| GGAACGAGGGCAAGTTGATATCAGAGTTTGATGG | 0.903 | 0.358 | -0.105 | 0.453 | -0.362 | 1.73 | 1.22 | 1 | 0.0363 | 0.552 |
| TCATACAGGTAAACAGGTGAAAGTCCGTAAGTTA | 0.989 | 1.11 | 0.506 | 1.2 | 0.202 | 2.18 | 1.6 | 3.16 | 4.13 | 3.71 |
| CTCGAACGGTCGTGCTCAGGTGAGTATACCAAAC | -0.183 | -0.208 | -0.21 | -0.274 | -0.517 | -0.309 | -0.285 | -0.662 | -0.759 | -1.01 |
| ACTAGTTGGTCTGCTGAGGTCACACACAATTCGG | 2.8 | 2.9 | 1.91 | 3.28 | 0.53 | 3.39 | 1.35 | 1.95 | 0.572 | 1.35 |
| CGTCCAAGGTCAAGATCAGTGAAAGAGACTCGAA | 6.95 | 4.97 | 0.248 | 3.85 | 0.6 | 5.63 | 4.78 | 5.2 | 1.46 | 3.58 |
| TCGAGTAGGTTAGGCGCATTCAGAATGGCGTCGA | -0.434 | -0.29 | -0.682 | -0.547 | -1.16 | 0.216 | -0.326 | 0.786 | 0.835 | 0.489 |
| ACTATTAGTTGCGACGAGGGCAACCGATAGGTTG | 0.025 | -0.176 | -0.51 | -0.131 | -0.0376 | 0.201 | 0.576 | 0.00262 | -0.168 | 0.0381 |
| CGTCCAAGGTCAGCAGGTCCGTGAAAGCGACGTG | 4.81 | 3.09 | -0.42 | 2.19 | -0.0479 | 4.13 | 2.24 | 3.15 | 0.0631 | 1.82 |
| ATCGAAAGGCCGAAGGTGAGTATACCCACCCGAA | -0.216 | -0.00303 | -0.202 | -0.349 | -0.732 | 0.657 | 1.25 | 1.31 | 0.275 | 0.738 |
| GGAACGAGGGCATTCGAGATGATAGCATGGCGAT | 0.866 | 0.444 | -0.191 | -0.035 | -0.591 | 1.38 | 1.36 | 0.68 | 0.253 | 0.521 |
| TCGAGTAGGTTAGTCGAGGCATTCAGCCAACATA | 0.165 | -0.288 | -0.432 | -0.531 | -1.3 | 0.172 | -0.115 | 0.522 | 0.735 | 0.72 |
| ACTATTAGTTGAGACGAGAGCAACCGATAGGTTG | -0.0812 | -0.233 | -0.161 | -0.216 | 0.14 | -0.533 | 0.493 | -0.133 | 0.37 | 0.081 |
| TCTTGTAGAACAAAGGTTAAGAAAGCCGAAGCCT | 1.11 | 1.68 | -0.0357 | 1.97 | -0.155 | 4.32 | 7.84 | 7.99 | 7.71 | 8.74 |
| TGAATGAGGTTATAAGAGCAGGGAACGTTGCAAA | 1.63 | 1.78 | -0.152 | 0.923 | -0.0285 | 2.86 | 1.32 | 2.13 | 0.717 | 1.52 |
| AGTCAAAGTTCTCTAGGTAACGTAAGATTCAGCT | 0.109 | -0.065 | 0.22 | 0.0719 | -0.356 | 0.668 | 0.831 | 1.19 | 0.092 | 0.81 |
| CTCGAAACGTCGGTTGAGGTGAGTATACGGATAA | 0.172 | -0.188 | -0.566 | -0.297 | -0.3 | -0.163 | 0.00135 | -0.342 | -0.256 | -0.221 |
| ATCTCTAGGTAAGATTCAGTTCAGTGAAGAACGC | 0.354 | 0.48 | 0.604 | 0.249 | 0.778 | 0.179 | -0.128 | 0.299 | 0.045 | 0.492 |
| CCTTACGGATCACTCCAGGTTATAGCATCGGAGT | 0.957 | 3.48 | 1.36 | 0.889 | 0.62 | 0.155 | 0.486 | -0.0175 | -0.194 | -0.283 |
